“And” between values parts separate entries of the source, which are not always exact repeats. Equal entries are not always repeated. Some compounds were tested as several samples or in several runs, with calls that do not always agree. The source made the active and inactive calls. Unless noted, calls come from the whole dose curve; as a rule, active = well fitted curve in the direction sought with a large enough effect in the repeat runs; inconclusive = weak or mixed curves; inactive = no such curve, though single readings can be large; an effect the other way counts as inactive or inconclusive. Positions of bridges follow the written chain, without caps; N, C: chain ends. Non-standard residues stand in square brackets, D forms with d. Residues, ends and D or L forms follow the SMILES beside them. pGlu = O=C1CC[C@@H](C(=O)O)N1; Orn = NCCC[C@H](N)C(=O)O; Mpa = O=C(O)CCS
Key:
[1] = qHTS assay to identify small molecule antagonists of the thyroid receptor (TR) signaling pathway - cell viability counter screen (AID 743064); note: nearly all actives have a fitted effect of over 50% in size; note: potency is the fitted concentration of half-maximal effect
Procedure, shortened: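 Fluorescence from CellTiter-Fluor, added after 23.5 h exposure at 37 °C, reported viability of GH3.TRE-Luc cells co-treated with compound and 1 nM T3. Measured in the same wells as the luciferase TR readout.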

[2] = qHTS assay to identify small molecule antagonists of the estrogen receptor alpha (ER-alpha) signaling pathway - cell viability counter screen (AID 743074; calls by dose curve;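 note: HEK293 cells carrying ER-alpha-UAS-bla reporter stimulated with 17beta-estradiol; nearly all actives have a fitted effect of over 45% in size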; note: potency is the fitted concentration of half-maximal effect)
[3] = target: Estrogen receptor (Homo sapiens) (UniProt P03372); test: qHTS assay to identify small molecule agonists of the estrogen receptor alpha (ER-alpha) signaling pathway (AID 743075; calls by dose curve;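 note: HEK293 GripTite cells with ER-alpha and UAS-driven beta-lactamase reporter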; note: potency is the fitted concentration of half-maximal effect)
Chain of Estrogen receptor (Homo sapiens) (P03372 whole entry, looked up): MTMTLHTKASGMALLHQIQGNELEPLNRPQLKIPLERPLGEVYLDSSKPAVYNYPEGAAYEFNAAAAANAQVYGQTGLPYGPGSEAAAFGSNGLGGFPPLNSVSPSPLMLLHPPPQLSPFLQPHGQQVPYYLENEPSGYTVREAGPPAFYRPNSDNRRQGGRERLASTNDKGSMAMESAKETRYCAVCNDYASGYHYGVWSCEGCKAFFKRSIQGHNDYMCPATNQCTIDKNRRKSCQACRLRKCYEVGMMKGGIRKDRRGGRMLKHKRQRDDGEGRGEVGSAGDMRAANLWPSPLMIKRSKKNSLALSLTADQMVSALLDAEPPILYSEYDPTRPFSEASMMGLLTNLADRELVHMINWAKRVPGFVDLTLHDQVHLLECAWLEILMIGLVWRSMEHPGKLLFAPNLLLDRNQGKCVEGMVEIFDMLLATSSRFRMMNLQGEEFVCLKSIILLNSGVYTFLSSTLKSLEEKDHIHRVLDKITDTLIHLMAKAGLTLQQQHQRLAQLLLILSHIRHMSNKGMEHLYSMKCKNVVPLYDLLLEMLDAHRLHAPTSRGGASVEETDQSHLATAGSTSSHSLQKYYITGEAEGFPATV

[4] = target: Estrogen receptor (Homo sapiens) (UniProt P03372); test: qHTS assay to identify small molecule agonists of the estrogen receptor alpha (ER-alpha) signaling pathway using the BG1 cell line (AID 743079); settings: BG1Luc4E2 cells, ERE-luciferase agonist, 22 h; activation: at 70.3 µM (top of the series); note: nearly all actives have a fitted effect of over 20% in size; note: potency is the fitted concentration of half-maximal effect
Aromatase (Homo sapiens) = Aromatase (Homo sapiens) (UniProt P11511); test: qHTS assay to identify aromatase inhibitors (AID 743083); note: nearly all actives have a fitted effect of over 55% in size
Chain of Aromatase (Homo sapiens) (P11511 whole entry, looked up): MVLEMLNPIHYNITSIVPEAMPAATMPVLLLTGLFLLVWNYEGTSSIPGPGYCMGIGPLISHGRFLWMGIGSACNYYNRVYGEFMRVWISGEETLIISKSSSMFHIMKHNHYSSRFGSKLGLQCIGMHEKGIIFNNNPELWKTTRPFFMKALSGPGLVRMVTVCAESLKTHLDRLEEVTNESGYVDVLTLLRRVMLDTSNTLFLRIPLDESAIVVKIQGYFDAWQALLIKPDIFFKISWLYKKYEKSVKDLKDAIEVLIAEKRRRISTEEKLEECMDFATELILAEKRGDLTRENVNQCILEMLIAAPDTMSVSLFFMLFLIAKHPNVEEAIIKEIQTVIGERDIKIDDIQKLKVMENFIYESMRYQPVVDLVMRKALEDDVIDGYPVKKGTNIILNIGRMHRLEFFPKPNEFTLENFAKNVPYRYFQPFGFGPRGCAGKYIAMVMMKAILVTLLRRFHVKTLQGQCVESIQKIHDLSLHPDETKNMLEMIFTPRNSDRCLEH

[5] = qHTS assay to identify small molecule antagonists of the estrogen receptor alpha (ER-alpha) signaling pathway using the BG1 cell line - cell viability counter screen (AID 743081);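 note: compound given together with 17beta-estradiol as the ER stimulus; nearly all actives have a fitted effect of over 45% in size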; note: potency is the fitted concentration of half-maximal effect
[6] = target: Estrogen receptor (Homo sapiens) (UniProt P03372); test: qHTS assay to identify small molecule antagonists of the estrogen receptor alpha (ER-alpha) signaling pathway (AID 743069; active = well fitted curve in the direction sought with a large enough effect in the signal ratio in the repeat runs, not every such curve was filed as active; inconclusive = weak or mixed curves, or effect the other way; inactive = no such curve, though single readings can be large or run the other way; the % refers to the signal ratio; note: potency is the fitted concentration of half-maximal effect)
Procedure, shortened: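 ER-alpha-UAS-bla GripTite HEK293 line; 2% charcoal-stripped FBS overnight; plated, 4 hr 37C/5% CO2; cpd in DMSO + 17beta-estradiol, 18 hr 37C; LiveBLAzer B/G FRET substrate 2 hr RT; fluorescence intensity.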

[7] = qHTS assay to identify small molecule antagonists of the thyroid receptor (TR) signaling pathway (AID 743065); note: nearly all actives have a fitted effect of over 55% in size; note: potency is the fitted concentration of half-maximal effect
Procedure, shortened: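 Antagonism measured as loss of luciferase signal in GH3 cells stably carrying a TRE-luciferase reporter, co-treated with compound and T3 (1 nM final) for 23.5 h at 37 C. Viability was read in the same well by CellTiter-Fluor.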

[8] = tested on: thyroid hormone receptor (rat, GH3 cells); test: qHTS assay to identify small molecule agonists of the thyroid receptor (TR) signaling pathway (AID 743066; calls by dose curve)
[9] = qHTS assay to identify small molecule antagonists of the estrogen receptor alpha (ER-alpha) signaling pathway using the BG1 cell line (AID 743080; calls by dose curve;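 note: BG1 cells stimulated with 17beta-estradiol alongside compound; nearly all actives have a fitted effect of over 25% in size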)
Procedure, shortened: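 Seeding, 24 h rest, compound transfer from DMSO, 17beta-estradiol addition, 21.5 h incubation, CellTiter-Fluor (30 min, 37 C), then ONE-Glo (30 min, room temperature): this sequence was run on BG1-Luc-4E2 reporter cells.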

Measured: Potency

C#C[C@]1(O)CC[C@H]2[C@@H]3CCC4=CC(=O)CC[C@@H]4[C@H]3C(=C)C[C@@]21CC
inactive: [1] | [2] | Aromatase (Homo sapiens)
active: [3] 2.39 µM [inconclusive] | [4] 1.88 µM

O=C(Cn1c(=O)sc2ccc(Cl)cc21)N1CCN(CCO)CC1
inactive: [1] | [2] | [5] | Aromatase (Homo sapiens)

CCC(C)[C@H]1O[C@]2(C=C[C@@H]1C)C[C@@H]1C[C@@H](C/C=C(\C)[C@@H](O[C@H]3C[C@H](OC)[C@@H](O[C@H]4C[C@H](OC)[C@H](NC(C)=O)[C@H](C)O4)[C@H](C)O3)[C@@H](C)/C=C/C=C3\CO[C@@H]4[C@H](O)C(C)=C[C@@H](C(=O)O1)[C@]34O)O2 (stereo partly specified)
inactive: [3] | Aromatase (Homo sapiens)
23.7 µM (active) and inactive: [5]
active: [1] 2.66 µM and 7.5 µM | [6] 1.69 µM [inconclusive] | [2] 8.49 µM and 26.8 µM

CO/N=C(\C(=O)N[C@@H]1C(=O)N2C(C(=O)O)=C(CSC(=O)c3ccco3)CS[C@H]12)c1csc(N)n1
not listed: [1]
inactive: all other assays above

CCC(=O)c1ccc2c(c1)N(CCCN1CCN(CCO)CC1)c1ccccc1S2
inactive: [2] | [3] | [4] | [9]
active: [1] 10.6 µM

CC1=C[C@H](O)CC(C)(C)[C@H]1/C=C/C(C)=C/C=C/C(C)=C/C=C/C=C(C)/C=C/C=C(C)/C=C/C1=C(C)C[C@@H](O)CC1(C)C
inactive: [2] | Aromatase (Homo sapiens)
active: [1] 23.7 µM

COC1=C(C(=O)O)N2C(=O)[C@@H](NC(=O)[C@H](N)C3=CCC=CC3)[C@H]2SC1
not listed: [2] | [7] | [8]
inactive: all other assays above

O=[N+]([O-])O[C@@H]1CO[C@H]2[C@@H]1OC[C@@H]2O
not listed: [1] | Aromatase (Homo sapiens)
inactive: all other assays above

CC1C(=O)CC2C3(C)CCC2(C(C)C(=O)O)C(=O)C13 (stereo unspecified)
not listed: [7] | [8]
inactive: all other assays above

C=C[C@]1(C)C[C@@H](OC(=O)CO)[C@]2(C)[C@H](C)CC[C@]3(CCC(=O)[C@H]32)[C@@H](C)[C@@H]1O
inactive: [1] | [6] | [3] | [4] | [9] | Aromatase (Homo sapiens)

CN[C@@H]1[C@H](O[C@H]2[C@H](O[C@H]3[C@H](O)[C@@H](O)[C@H](N=C(N)N)[C@@H](O)[C@@H]3N=C(N)N)O[C@@H](C)[C@]2(O)C=O)O[C@@H](CO)[C@H](O)[C@H]1O
not listed: [1]
inactive: all other assays above

COCC(=O)Nc1cc(Sc2ccccc2)ccc1N=C(NC(=O)OC)NC(=O)OC
active: [7] 23.7 µM
not listed: [1]
inactive: all other assays above

CC[C@H](C)[C@H](NC(=O)[C@H](Cc1ccccc1)NC(=O)[C@H](C)NC(=O)[C@H](CC(=O)O)NC(=O)[C@H](CCCCN)NC(=O)[C@H](CO)NC(=O)[C@@H]1CCCN1C(=O)[C@@H]1CCC(=O)N1)C(=O)NCC(=O)N[C@@H](CC(C)C)C(=O)N[C@@H](CCSC)C(N)=O ([pGlu]PSKDAFIGLM-NH2)
inactive: [1] | [2] | [5] | Aromatase (Homo sapiens)

CCOc1ccc(C[C@H]2NC(=O)CCSSC[C@@H](C(=O)N3CCC[C@H]3C(=O)N[C@@H](CCCN)C(=O)NCC(N)=O)NC(=O)[C@H](CC(N)=O)NC(=O)[C@H]([C@@H](C)O)NC(=O)[C@H]([C@@H](C)CC)NC2=O)cc1 ([Mpa][dY](Et)ITNCP[Orn]G-NH2; disulfide 1-6)
not listed: [1]
inactive: all other assays above

COc1ccc(C2(C#N)CCC(C(=O)O)CC2)cc1OC1CCCC1 (stereo unspecified)
active: [4] 29.8 µM
not listed: [1]
inactive: all other assays above

CC(=O)N(CC(C)C(=O)O)c1c(I)cc(I)c(N)c1I (stereo unspecified)
not listed: [1]
inactive: all other assays above

CCCCOC(=O)C(=O)Nc1cccc(-c2nn[nH]n2)c1
inactive: [1] | [2] | [3] | [4] | [9] | Aromatase (Homo sapiens)

FCOC(C(F)(F)F)C(F)(F)F
not listed: [7] | [8]
inactive: all other assays above

O=C(OC[C@H]1O[C@](O)(COC(=O)c2cccnc2)[C@@H](OC(=O)c2cccnc2)[C@@H]1OC(=O)c1cccnc1)c1cccnc1
not listed: [1]
inactive: all other assays above

Nc1ncnc2c1ncn2CCOCP(=O)(O)O
not listed: [1] | Aromatase (Homo sapiens)
inactive: all other assays above

Source: PubChem BioAssay (Tox21)
